Measurements as given in PubChem BioAssay.
Unmarked numbers belong to inactive results. How the calls were made is not given here.

Target: Pantothenate synthetase (Mycobacterium tuberculosis (strain ATCC 25618 / H37Rv)) (UniProt P9WIL5)
Assay: Coupled enzyme confirmation of inhibitors against recombinant Mtb PanC (AID 375);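 further: 0% = full reaction with vehicle and 100% = no enzyme background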
Details: coupled enzyme assay; at 10 µM, active compounds read high

Pantothenate synthetase (Mycobacterium tuberculosis (strain ATCC 25618 / H37Rv)), sequence (P9WIL5 whole entry, looked up): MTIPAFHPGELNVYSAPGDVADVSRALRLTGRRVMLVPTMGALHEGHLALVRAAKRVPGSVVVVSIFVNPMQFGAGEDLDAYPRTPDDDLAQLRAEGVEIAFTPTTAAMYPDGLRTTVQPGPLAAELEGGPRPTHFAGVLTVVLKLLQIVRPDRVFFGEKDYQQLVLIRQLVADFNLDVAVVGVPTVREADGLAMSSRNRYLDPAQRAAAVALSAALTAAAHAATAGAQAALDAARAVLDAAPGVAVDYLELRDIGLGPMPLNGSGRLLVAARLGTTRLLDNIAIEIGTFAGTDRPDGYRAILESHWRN

Row | Compound | inhibition
1 | CC(C)Oc1ccc(C2C(C(=O)c3ccco3)=C(O)C(=O)N2CCCN(C)C)cc1 (stereo not given) | 0%
2 | Cc1csc(SCCn2c(N3CCCC3)nc3c2c(=O)[nH]c(=O)n3C)n1 | 0%
3 | CCN(C(=O)CCc1nc(-c2ccccc2F)no1)c1cc(OC)ccc1OC | 0%
4 | CSC(=O)CC(=O)NC(=O)c1ccccc1 | 1%
5 | CNC(=O)c1ccsc1NC(=O)CN1C(=O)CCC1=O | 0%
6 | O=C(O)CCn1[nH]c(=O)ccc1=O | 0%
7 | CC(=O)N1CCc2cc(S(=O)(=O)NCCC3=CCCCC3)ccc21 | 2%
8 | CCCn1c(=O)c2[nH]c(C3CCCC3)nc2n(CCC)c1=O | 7%
9 | CN(CC(=O)N1CCN(c2ccc(F)cc2)CC1)S(=O)(=O)c1ccc(F)cc1 | 0%
10 | COc1cccc(NC(=O)COC(=O)c2ccco2)c1 | 0%
11 | CC(C)NC(=O)CSc1nc2ccccc2n1-c1ccccc1 | 1%
12 | COc1ccc2c(c1OC)C(=O)N(c1ccc3c(c1)CCC3)C2=O | 2%
13 | Cc1sc2nc(SCC(=O)NCCO)n(C)c(=O)c2c1C | 0%
14 | CCN(CCO)C1CC(=O)N(c2ccccc2C)C1=O (stereo not given) | 0%
15 | CC1(C)CC(=O)c2c(O)cc(O)cc2O1 | 3%
16 | C/C(N)=C(/C#N)C(=O)COC(=O)c1cc(S(=O)(=O)N2CCCCC2)ccc1C | 0%
17 | Cc1onc(-c2ccccc2)c1C(=O)Nc1ccc(S(=O)(=O)N2CCCCC2)cc1 | 0%
18 | COc1ccc(S(=O)(=O)Nc2cccc(C)n2)c2ccccc12 | 2%
19 | CCOC(=O)Cc1csc(NC(=O)CN(C)S(=O)(=O)c2ccc3c(c2)CCC(=O)N3)n1 | 0%
20 | CC1Cc2ccccc2N1C(=O)c1cccnc1 (stereo not given) | 0%

Row | Compound | inhibition
21 | COc1cc(C2=NOC(C(=O)NCc3ccc(F)cc3)C2)cc(OC)c1OC (stereo not given) | 0%
22 | Cc1sc2ncnc(SCC(=O)N3CCCC3)c2c1C | 0%
23 | O=S(=O)(Nc1ccc(Cc2ccncc2)cc1)N1CCCC1 | 0%
24 | CCCNS(=O)(=O)c1ccc(OCC(=O)NCc2ccco2)cc1 | 2%
25 | CC1/C(=N/O)C(CN(C)C)C2CC1C2(C)C (stereo not given) | 0%
26 | O=C(NCCCN1CCOCC1)c1cc(-c2ccc(Cl)cc2)on1 | 4%
27 | CC(=O)Nc1ccn(-c2ccccc2)n1 | 2%
28 | Cc1c(Cl)cccc1Nc1ccccc1C(=O)O | 1%
29 | Oc1c(I)cc(I)c2cccnc12 | 2%
30 | CCOC(=O)N1CCN(C(=O)Nc2ccc3oc(C)nc3c2)CC1 | 7%
31 | COC(=O)C(F)(F)Sc1c(C)[nH]c2ccccc12 | 3%
32 | Cc1cc(Br)ccc1NC(=O)CNC(=O)CSc1n[nH]c(N)n1 | 6%
33 | Cc1sc2nc(CN3CCN(S(=O)(=O)c4cccc5nonc45)CC3)[nH]c(=O)c2c1C | 0%
34 | COc1ccc(-c2nnc(SC(C)C(=O)Nc3nccs3)n2-c2ccccc2)cc1OC (stereo not given) | 0%
35 | CCC(C)(C)NC(=O)CN(C(=O)c1snc(C(N)=O)c1N)c1ccc2c(c1)OCO2 | 11%
36 | CC(C)Oc1cccc(-c2cc(C(=O)N3CCN(S(C)(=O)=O)CC3)c3ccccc3n2)c1 | 5%
37 | CC(C)Cn1c(N)c(C(=O)COC(=O)c2cc(-c3ccco3)nc3ccccc23)c(=O)n(C)c1=O | 7%
38 | CC(C)=CCCC(C)N(C=O)C(C)CCC=C(C)C (stereo not given) | 3%
39 | Cc1ccccc1N1OC2C(=O)N(c3ccc(F)cc3)C(=O)C2C1c1ccccn1 (stereo not given) | 3%
40 | O=S(=O)(c1ccc(-c2csc(-c3cccnc3)n2)cc1)N1CCCCC1 | 5%
